Results filed as inconclusive are left out. The source made the active and inactive calls. Calls follow the shape of the full dose curve.

A short description of this experiment: Natriuretic polypeptide receptor (hNpr1) antagonism - Pilot counterscreen GloSensor control cell line (AID 1347045). The following applies: HEK293 cGMP GloSensor cells, SNP-stimulated luminescence, 20 min; series mostly up to 38.3 µM. The method, then: F. Fan, B. F. Binkowski, B. L. Butler, P. F. Stecha, M. K. Lewis, K. V. Wood, Novel genetically encoded biosensors using firefly luciferase. ACS Chem Biol 3, 346-351 (2008).
PROTOCOL TABLE (as described by Inglese J, Shamu CE and Guy RK. 2007)
SEQUENCE No. (e.g., 1, 2, 3, etc.); […] (e.g., Cells, Incubation, Reagent, etc.); VALUE and DESCRIPTION.
1. Cells. Seed 1500 HEK293 cGMP-sensor cells per well in 4uL into Greiner 1536-well white/solid bottom high base, TC plates.
2. Incubation. Incubate plated cells at 37C in 5% CO2, 95% RH overnight.
3. Reagent. Add 1uL per well GloSensor reagent from Promega (2% final concentration) or CO2 independent media vehicle control to respective columns of Greiner 1536-well plates.
4. Incubation. Incubate plated cells at room temperature for 2 h, protect from light.
5. Compounds. Library compounds and DMSO vehicle control added at 23nL per well, transferred by Pin Tool.
6. Incubation. Incubate plated cells for 30 min. at room temperature, protect from light.
7. Detector. GloSensor baseline pre-read luminescence measured using CCD-based camera (Viewlux).
8. Compound. Add 1uL of sodium nitroprusside (SNP) to 50 uM final concentration to stimulate soluble guanylyl cyclase (GC) or CO2 independent media as vehicle control.
9. Incubation. Incubate treated cells at room temperature for 20 min., protect from light.
10. Detector. GloSensor post-SNP luminescence measured using CCD-based camera (Viewlux).
NOTES (numbers refer to Sequence numbers above; values are from representative experiments)
1. HEK293 cells expressing GIP/pGS-40F were grown to 85-95% confluence (48-72 h) in T175 culture flasks (CO2 independent media supplemented with 10% FBS, 1% Pen/Strep antibiotics, and 1 ug/mL puromycin). Trypsinize and harvest cells from T175 culture flasks and filter through 40 um cell strainer. Cells counted with Invitrogen Countess (30,000,000 - 50,000,000 cells/flask).
2. Cells incubated for 24 h. at 37C in 95% RH incubator with metal lid having gas-exchange holes.
3. Prepare GloSensor Reagent (Promega): Reconstitute GloSensor luciferase substrate by adding 8.2mL Hepes buffer to 250mg substrate, mix well, protect from light and stored at -80C. Prepare a fresh 12% GloSensor solution in CO2 independent supplemented plating media (see above). Mix well and store at ambient temperature, protected from light. 1uL 12% GloSensor Luciferase Reagent added (2% final concentration) to respective columns of 9 x 1536-well Greiner plate with BioRaptr, 1uL CO2 independent plating media added to respective columns as vehicle control with BioRaptr.
4. Cells incubated for 2 h. at ambient temperature, protected from light with metal lid having gas-exchange holes.
5. 23nL of LOPAC128 library compounds (7 plates) or DMSO vehicle control transferred to 9 Greiner white/solid bottom high base, TC plates in 7 interplate 1:5 titrations (see Yasgar, A. et al. 2008) with Pintool. Two of the 9 plates are DMSO-only in compound field at beginning and end of compound library-treated plates.
6. Cells incubated for 30-50 min. at ambient temperature protected from light with metal lid having gas-exchange holes.
7. Read GloSensor + Antagonist/Compound baseline Luminescence on the ViewLux [Exposure, 30 s; Gain, High; Speed, Slow; Binning, 2X]
8. SNP solution prepared at 500 mM (in H2O) stock concentration. From this a working dilution was prepared at 300 uM in CO2 Independent media. 1uL of 300 uM SNP (50 uM final concentration) or CO2 Independent media vehicle control dispensed into respective columns of 9 x Greiner 1536-well white/solid bottom, tissue culture plates with BioRaptr.
9. Cells incubated for 20 min. at ambient temperature, protected from light with metal lid having gas-exchange holes.
10. Read final luminescence on the ViewLux. [Exposure, 30 s; Gain, High; Speed, Slow; Binning, 2X.]
[…]
Consider `CC[C@H](C)C(=O)O[C@H]1CCC=C2C=C[C@H](C)[C@H](CC[C@@H]3C[C@@H](O)CC(=O)O3)[C@H]21`, for which the result was inactive.

For the molecule `N[C@H](CO)C(=O)O`, the molecule was classed as inactive.

Regarding `C[N+]1(CCCCC[N+]2(C)CCCC2)CCCC1`, the molecule was called inactive.

Consider `Nc1cc(Cl)c(NC2=NCCN2)c(Cl)c1`, for which the result was inactive.

As for `CC(=O)O[C@H]1C[C@@H]2CC[C@@H]3[C@H](CC[C@@]4(C)[C@H]3C[C@H]([N+]3(C)CCCCC3)[C@@H]4OC(C)=O)[C@@]2(C)C[C@@H]1[N+]1(C)CCCCC1`, the call was inactive.

In the case of `CCCn1c(=O)[nH]c(=O)c2[nH]cnc21`, the outcome was inactive.

For `COc1cc2c(cc1O)CC[C@@H]1[C@@H]2CC[C@]2(C)[C@@H](O)CC[C@@H]12`, the outcome was inactive.

In the case of `CN1C2CCC1CC(OC(=O)c1c[nH]c3ccccc13)C2` (configuration not stated), the molecule was called inactive.

For the molecule `C1CCc2nnnn2CC1`, the molecule was classed as inactive.

As to `CCCC1O[C@@H]2C[C@H]3[C@@H]4CCC5=CC(=O)C=C[C@]5(C)[C@H]4[C@@H](O)C[C@]3(C)[C@]2(C(=O)CO)O1` (some centres not stated), the molecule was classed as inactive.

`O=C1CCC(c2ccc(-n3ccnc3)cc2)=NN1`: the outcome was inactive.

In the case of `C[C@@H]1C(=O)NC2=Nc3cccc(Cl)c3CN21`, the molecule was classed as inactive.

Take `CNCCC(Oc1ccccc1C)c1ccccc1` (configuration not stated): the molecule was classed as inactive.

On to `CC(C)COC(=O)OCN1C(=O)CN(CCN2CC(=O)N(COC(=O)OCC(C)C)C(=O)C2)CC1=O`, for which the call was inactive.

Consider `O=C(O)c1cc2cc(Cc3cccnc3)ccc2o1`, for which the result was inactive.

On to `N[C@@H](Cc1cnc[nH]1)C(=O)O`, for which the molecule was classed as inactive.

For `CCC(NC(C)C)C(O)c1ccc(O)c(O)c1` (configuration not stated), the outcome was inactive.

The values are drawn from PubChem BioAssay (NCATS).
